From ChEMBL document CHEMBL3988442, “University of Dundee, Small-Polar-MMV Screening Library” (2021)
For some of these results: Potency and affinity values are given separately.

Experiments:
Set-up in all cases: scale not given: direction of the effect not stated beside the values
[1] = target: Protein translocase subunit SecA (Escherichia coli (strain K12)) (UniProt P10408); test: Assay to Identify E. coli SecA ATPase Inhibitors; assay type: functional; settings: 30 µM
[2] = target: T1, Ubiquitin-activating enzyme e1, putative (Leishmania donovani (strain BPK282A1)) (UniProt E9BSI1); test: Leishmania donovani Ubiquitin Activating Enzyme (LdE1); assay type: functional; settings: 30 µM
T1 sequence (whole entry): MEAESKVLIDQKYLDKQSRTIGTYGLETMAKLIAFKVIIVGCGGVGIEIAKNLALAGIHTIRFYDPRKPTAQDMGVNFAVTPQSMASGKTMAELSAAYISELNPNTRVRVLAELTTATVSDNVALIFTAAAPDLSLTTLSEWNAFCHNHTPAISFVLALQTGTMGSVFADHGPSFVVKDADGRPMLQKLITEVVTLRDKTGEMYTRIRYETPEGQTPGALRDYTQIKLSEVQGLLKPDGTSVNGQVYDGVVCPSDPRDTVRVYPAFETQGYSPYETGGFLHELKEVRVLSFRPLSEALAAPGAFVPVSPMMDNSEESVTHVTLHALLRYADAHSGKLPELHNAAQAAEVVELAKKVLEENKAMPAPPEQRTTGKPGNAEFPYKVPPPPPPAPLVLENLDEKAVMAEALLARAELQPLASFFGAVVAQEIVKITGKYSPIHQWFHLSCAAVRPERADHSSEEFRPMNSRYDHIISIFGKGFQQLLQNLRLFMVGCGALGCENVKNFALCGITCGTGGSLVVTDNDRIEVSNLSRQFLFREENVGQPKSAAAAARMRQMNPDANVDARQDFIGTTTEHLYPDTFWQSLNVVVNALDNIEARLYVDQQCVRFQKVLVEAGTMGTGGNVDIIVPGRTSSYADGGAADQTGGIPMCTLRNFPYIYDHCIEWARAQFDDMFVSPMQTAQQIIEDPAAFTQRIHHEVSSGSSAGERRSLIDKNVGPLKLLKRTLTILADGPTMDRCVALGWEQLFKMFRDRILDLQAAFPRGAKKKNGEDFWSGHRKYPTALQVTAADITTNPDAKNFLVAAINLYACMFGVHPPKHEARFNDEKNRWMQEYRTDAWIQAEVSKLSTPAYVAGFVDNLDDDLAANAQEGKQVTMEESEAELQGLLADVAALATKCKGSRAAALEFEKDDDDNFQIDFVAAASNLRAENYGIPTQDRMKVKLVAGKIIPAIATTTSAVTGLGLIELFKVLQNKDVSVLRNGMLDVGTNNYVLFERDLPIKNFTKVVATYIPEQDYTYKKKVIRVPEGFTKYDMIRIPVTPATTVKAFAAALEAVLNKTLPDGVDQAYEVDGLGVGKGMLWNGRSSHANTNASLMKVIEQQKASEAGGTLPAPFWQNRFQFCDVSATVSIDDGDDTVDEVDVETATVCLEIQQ

[3] = target: AMP-activated protein kinase, AMPK (Homo sapiens) (UniProt P54646+O43741+P54619+Q9UGJ0+Q9Y478+Q13131+Q9UGI9); test: AMP-dependent Kinase enzyme assay. An in vitro enzyme assay that detects ADP turnover that is directly proportional to AMPK activity. This uses naive AMPK that is activated during the assay with MK-8722; assay type: functional; settings: 30 µM
[4] = target: Sialic acid-binding Ig-like lectin 9 (Homo sapiens) (UniProt Q9Y336); test: Hs-Siglec9 ALPHAscreen SOP 20170721; settings: 10 µM
Sialic acid-binding Ig-like lectin 9 (Homo sapiens), sequence (Q9Y336 whole entry): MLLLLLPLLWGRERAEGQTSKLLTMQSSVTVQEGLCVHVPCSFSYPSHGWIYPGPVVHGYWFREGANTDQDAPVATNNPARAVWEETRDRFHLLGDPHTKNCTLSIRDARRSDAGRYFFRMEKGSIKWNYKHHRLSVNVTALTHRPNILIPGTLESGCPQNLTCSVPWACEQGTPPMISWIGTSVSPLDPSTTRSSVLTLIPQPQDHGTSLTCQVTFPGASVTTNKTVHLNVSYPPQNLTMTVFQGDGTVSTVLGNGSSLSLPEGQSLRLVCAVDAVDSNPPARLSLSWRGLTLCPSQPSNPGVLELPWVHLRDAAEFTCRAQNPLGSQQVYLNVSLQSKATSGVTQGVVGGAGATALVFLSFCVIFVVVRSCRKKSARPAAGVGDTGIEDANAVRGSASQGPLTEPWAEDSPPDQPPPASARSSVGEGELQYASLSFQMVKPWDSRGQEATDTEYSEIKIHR

[5] = tested on: Trypanosoma cruzi; test: Trypanosoma cruzi phosphomannomutase and mannose-1-phosphate guanylyltransferase assay; assay type: functional; settings: 10 µM
[6] = target: T2, Arginase-2, mitochondrial (Homo sapiens) (UniProt P78540); test: in vitro enzyme assay to detect the production of urea directly proportional to the activity of Arginase II; assay type: functional; settings: 33.3 µM; further: in the data most compounds retested in dose-response had high values
T2 sequence (whole entry): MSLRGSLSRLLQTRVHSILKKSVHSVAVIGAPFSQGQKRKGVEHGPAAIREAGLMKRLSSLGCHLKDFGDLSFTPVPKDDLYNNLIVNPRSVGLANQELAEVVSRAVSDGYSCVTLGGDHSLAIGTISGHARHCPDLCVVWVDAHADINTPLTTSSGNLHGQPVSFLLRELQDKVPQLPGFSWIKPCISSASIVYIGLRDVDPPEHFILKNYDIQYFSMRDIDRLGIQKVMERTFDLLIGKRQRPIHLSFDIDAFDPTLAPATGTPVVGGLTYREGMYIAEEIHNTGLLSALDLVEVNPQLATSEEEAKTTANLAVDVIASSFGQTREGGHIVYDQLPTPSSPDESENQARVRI

[7] = target: T3, Proteasome subunit beta (Trypanosoma cruzi) (UniProt O96673); test: Trypanosoma cruzi proteasome chymotrypsin-like activity (TcProtChymo) assay.; further: in the data most compounds retested in dose-response had high values; assay type: functional; settings: 9.37 µM
T3 sequence (whole entry): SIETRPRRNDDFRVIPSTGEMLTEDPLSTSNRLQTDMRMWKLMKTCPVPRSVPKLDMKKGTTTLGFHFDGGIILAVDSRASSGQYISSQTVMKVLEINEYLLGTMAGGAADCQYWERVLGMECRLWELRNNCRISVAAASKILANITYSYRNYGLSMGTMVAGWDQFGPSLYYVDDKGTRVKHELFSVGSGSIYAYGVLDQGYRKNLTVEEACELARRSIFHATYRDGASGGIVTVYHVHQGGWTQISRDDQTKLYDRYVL

[8] = organism: Homo sapiens; test: To identify inhibition of the IFN signalling (Jak-Stat) pathway via expression of an eGFP reporter gene under the control of an IFN-stimulated response element (ISRE) containing MxA promoter.; assay type: functional; settings: 30 µM
[9] = target: T4, Tyrosyl-tRNA synthetase, putative (Trypanosoma cruzi (strain CL Brener)) (UniProt Q4DSP6); test: Trypanosoma cruzi tyrosyl tRNA synthetase (TcYRS) _High Tyrosine SOP; assay type: functional; settings: 30 µM; further: in the data most compounds retested in dose-response had high values
T4 sequence (whole entry): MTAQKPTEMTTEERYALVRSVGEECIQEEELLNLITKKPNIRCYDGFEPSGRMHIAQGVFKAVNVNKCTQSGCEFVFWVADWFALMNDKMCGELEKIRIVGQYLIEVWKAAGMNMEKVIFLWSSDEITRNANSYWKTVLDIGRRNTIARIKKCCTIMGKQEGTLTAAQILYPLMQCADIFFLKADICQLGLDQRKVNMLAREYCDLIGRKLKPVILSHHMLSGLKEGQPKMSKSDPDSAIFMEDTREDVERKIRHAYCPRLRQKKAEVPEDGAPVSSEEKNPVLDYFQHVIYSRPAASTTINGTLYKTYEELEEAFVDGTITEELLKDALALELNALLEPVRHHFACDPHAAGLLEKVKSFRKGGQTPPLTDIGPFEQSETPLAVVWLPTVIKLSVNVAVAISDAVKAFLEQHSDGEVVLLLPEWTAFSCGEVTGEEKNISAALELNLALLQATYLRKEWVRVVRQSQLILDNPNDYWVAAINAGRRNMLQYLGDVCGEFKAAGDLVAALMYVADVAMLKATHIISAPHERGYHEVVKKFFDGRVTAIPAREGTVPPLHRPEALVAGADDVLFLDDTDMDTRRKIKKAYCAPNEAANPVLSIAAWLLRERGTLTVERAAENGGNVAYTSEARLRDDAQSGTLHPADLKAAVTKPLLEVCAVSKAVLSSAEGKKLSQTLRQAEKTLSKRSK

[10] = target: T4, Tyrosyl-tRNA synthetase, putative (Trypanosoma cruzi (strain CL Brener)); test: Trypanosoma cruzi tyrosyl tRNA synthetase (TcYRS) SOP; assay type: functional; settings: 30 µM
[11] = target: Chromo domain-containing protein 1 (Saccharomyces cerevisiae (strain ATCC 204508 / S288c) (Baker's yeast)) (UniProt P32657); test: ScCHD-1 Enzyme Inhibition Assay; assay type: functional; settings: 30 µM; further: in the data most compounds retested in dose-response had high values
Chromo domain-containing protein 1 (Saccharomyces cerevisiae (strain ATCC 204508 / S288c) (Baker's yeast)), sequence (P32657 whole entry, the tested form may be a part): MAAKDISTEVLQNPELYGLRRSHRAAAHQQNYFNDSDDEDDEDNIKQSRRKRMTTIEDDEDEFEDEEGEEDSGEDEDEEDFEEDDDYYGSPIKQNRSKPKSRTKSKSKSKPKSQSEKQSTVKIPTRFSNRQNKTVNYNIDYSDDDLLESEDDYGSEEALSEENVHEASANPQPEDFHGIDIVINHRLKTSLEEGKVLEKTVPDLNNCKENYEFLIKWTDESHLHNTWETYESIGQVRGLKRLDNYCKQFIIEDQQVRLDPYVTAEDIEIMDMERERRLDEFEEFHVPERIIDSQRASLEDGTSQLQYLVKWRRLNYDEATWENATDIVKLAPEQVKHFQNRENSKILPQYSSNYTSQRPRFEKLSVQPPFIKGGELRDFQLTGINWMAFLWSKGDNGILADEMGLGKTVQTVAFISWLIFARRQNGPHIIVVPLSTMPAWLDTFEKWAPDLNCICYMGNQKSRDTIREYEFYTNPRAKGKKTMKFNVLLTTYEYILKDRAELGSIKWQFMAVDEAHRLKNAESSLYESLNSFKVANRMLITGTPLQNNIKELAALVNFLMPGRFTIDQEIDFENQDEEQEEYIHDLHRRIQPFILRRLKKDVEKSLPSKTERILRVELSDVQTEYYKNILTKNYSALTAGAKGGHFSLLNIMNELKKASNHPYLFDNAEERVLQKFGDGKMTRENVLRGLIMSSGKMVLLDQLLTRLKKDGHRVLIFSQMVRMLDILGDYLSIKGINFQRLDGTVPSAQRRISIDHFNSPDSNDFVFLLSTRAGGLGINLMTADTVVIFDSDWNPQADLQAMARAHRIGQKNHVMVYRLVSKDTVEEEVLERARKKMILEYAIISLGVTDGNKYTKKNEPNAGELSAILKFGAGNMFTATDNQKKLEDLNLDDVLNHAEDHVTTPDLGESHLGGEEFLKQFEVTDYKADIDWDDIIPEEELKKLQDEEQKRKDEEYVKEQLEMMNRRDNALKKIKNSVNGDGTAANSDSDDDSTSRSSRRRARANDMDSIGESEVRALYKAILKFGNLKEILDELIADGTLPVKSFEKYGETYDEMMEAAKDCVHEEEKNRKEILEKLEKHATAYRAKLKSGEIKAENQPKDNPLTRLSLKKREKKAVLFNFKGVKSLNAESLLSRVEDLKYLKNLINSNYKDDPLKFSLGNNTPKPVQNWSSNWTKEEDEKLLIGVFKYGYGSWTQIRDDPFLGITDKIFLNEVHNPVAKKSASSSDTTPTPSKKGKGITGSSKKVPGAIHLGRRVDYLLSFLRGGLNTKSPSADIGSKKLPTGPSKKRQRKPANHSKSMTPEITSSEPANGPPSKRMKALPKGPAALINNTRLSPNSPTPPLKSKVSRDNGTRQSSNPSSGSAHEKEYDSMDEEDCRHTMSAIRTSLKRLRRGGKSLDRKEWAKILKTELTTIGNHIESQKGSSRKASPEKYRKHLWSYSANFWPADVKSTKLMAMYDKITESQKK

Protein translocase subunit SecA (Escherichia coli (strain K12)), sequence (P10408 whole entry): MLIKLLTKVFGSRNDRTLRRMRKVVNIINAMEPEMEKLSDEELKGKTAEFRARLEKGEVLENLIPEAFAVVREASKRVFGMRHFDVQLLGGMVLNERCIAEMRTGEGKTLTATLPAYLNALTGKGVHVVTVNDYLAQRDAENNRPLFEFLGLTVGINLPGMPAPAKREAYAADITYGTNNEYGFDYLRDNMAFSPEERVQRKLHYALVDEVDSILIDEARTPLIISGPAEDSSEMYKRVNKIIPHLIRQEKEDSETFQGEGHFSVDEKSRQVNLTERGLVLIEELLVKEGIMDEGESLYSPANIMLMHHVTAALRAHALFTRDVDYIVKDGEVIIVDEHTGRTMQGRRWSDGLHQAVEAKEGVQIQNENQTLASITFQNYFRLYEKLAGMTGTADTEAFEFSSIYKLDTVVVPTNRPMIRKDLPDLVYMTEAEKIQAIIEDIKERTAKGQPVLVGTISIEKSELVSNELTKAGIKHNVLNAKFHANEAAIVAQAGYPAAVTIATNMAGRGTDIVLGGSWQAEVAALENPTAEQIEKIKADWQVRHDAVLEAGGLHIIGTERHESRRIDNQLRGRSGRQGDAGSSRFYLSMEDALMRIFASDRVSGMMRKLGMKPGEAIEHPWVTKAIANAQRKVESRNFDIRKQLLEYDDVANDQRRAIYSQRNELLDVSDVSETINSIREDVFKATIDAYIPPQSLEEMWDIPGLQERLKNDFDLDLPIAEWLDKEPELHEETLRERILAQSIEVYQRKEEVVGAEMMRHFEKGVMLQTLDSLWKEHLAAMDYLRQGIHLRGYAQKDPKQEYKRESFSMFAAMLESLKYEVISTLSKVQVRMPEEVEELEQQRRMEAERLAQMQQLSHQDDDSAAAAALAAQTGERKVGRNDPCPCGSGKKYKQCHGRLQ

| SMILES | Percent Effect [1] [%] | Percent Effect [2] [%] | Percent Effect [3] [%] | Percent Effect [4] [%] | Percent Effect [5] [%] | Percent Effect [6] [%] | Percent Effect [7] [%] | Percent Effect [8] [%] | Percent Effect [9] [%] | Percent Effect [10] [%] | Percent Effect [11] [%] |
| --- | --- | --- | --- | --- | --- | --- | --- | --- | --- | --- | --- |
| CCN(c1ccc(C(=O)N2CCCC(C)C2)cc1)S(=O)(=O)CC (stereo not given) | -1.59 | -4.17 | 8.62 | -2.11 | 0.0972 | -3.09 | 9.3 | 23.2 | -2.1 | -7.69 | 1.02 |
| CNC(=O)CS(=O)(=O)C1CCN(S(=O)(=O)c2ccccc2Br)CC1 | 1.17 | 0 | 4.03 | 13.4 | 4.5 | 5.46 | 2.31 | 26.1 | 1.07 | 2.5 | -0.751 |
| COCCN1CCCC(c2nc3c([nH]2)CC(C)(C)CNC3=O)C1 (stereo not given) | 0.299 | 5.41 | -1.1 | 13.4 | 2.32 | 25.2 | 12.4 | 10.5 | 5.82 | 9.76 | 0.619 |
| Cc1cnn(CC2CCCN2Cc2nnsc2Cl)c1 (stereo not given) | -4.93 | 0 | -0.946 | -0.665 | -3.68 | -2.66 | 0.573 | 28.5 | 2.46 | -3.8 | 3.6 |
| CNC(=O)CCNC(=O)c1cccc(Cn2nc(C)cc2C)c1 | -1.98 | 4.17 | 1.31 | 2.11 | 5.15 | -3.09 | 10.7 | 15.9 | 6.32 | 7.69 | -5.17 |
| Cc1cnc(CN(C)C2CCN(CCc3ccccn3)CC2)cn1 | -1.96 | 13.5 | -8.24 | -5.72 | 5.48 | -3.88 | 14.5 | 13.7 | 7.92 | 15.8 | -6.34 |
| O=C(c1nc(COc2ccc3c(c2)OCO3)no1)N1CCCC1 | -2.38 | 1.33 | -0.332 | 4.46 | -6.88 | -12.5 | 9.98 | 3.63 | 3.17 | 5.13 | -8.92 |
| COc1cccc(CN2CCC(c3cc(O)nc(C)n3)C2)c1 (stereo not given) | -3.18 | 12.2 | 6.93 | 3.66 | 2.37 | -3.02 | 11.7 | 29.9 | 6.45 | 14.3 | -5.62 |
| Cc1cc(C)n(C2CCCN(C(=O)C3=NN(C)C(=O)CC3)C2)n1 (stereo not given) | -0.53 | 18.9 | -18.2 | -2.77 | 5 | -12.8 | 11.9 | 23.2 | 8.37 | 25.9 | -9.84 |
| c1ccc(C[C@H]2CN(Cc3nccs3)CC[C@H]2OCC2CC2)cc1 | -4.65 | 2.67 | 3.57 | 3.38 | -0.591 | -2.56 | 4.32 | 21.5 | 3.19 | 11.5 | -3.05 |
| Cc1cc(F)c(S(=O)(=O)NCCCN2CCC(O)CC2)cc1F | 0.398 | 5.2 | 5.04 | -1.8 | -10.9 | -24.8 | 15.8 | 19.9 | -1.07 | 1.24 | -1.88 |
| CCc1nc(C2CCCN2Cc2nnc(Cc3ccccc3)o2)no1 (stereo not given) | -3 | 0 | 2.23 | 3.12 | 8.52 | 1.9 | 5.25 | -2.79 | 1.91 | 2.35 | 4.27 |
| COCc1cccc(CNC(=O)CN2CCCC2c2noc(C)n2)c1 (stereo not given) | -2.68 | 23.7 | -2.93 | 3.2 | 5.83 | -2.68 | 15.5 | 1.75 | 4.41 | 24.4 | -13 |
| COc1cccc(N2CCN(C(=O)C(O)c3cccc(Cl)c3)CC2=O)c1 (stereo not given) | 0.76 | 10.8 | -5.94 | -2.7 | -3.48 | -1.91 | 11.2 | 22.3 | 4.76 | 0 | -1.09 |
| Cn1cccc1C(=O)N1CCC2(CC1)CN(c1ccccn1)CCO2 | -5.31 | 5.2 | -0.668 | 10.6 | 9.54 | -55.2 | 5.49 | 6.16 | -2.15 | -1.24 | -2.89 |
| O=C(CCN1CCCC1=O)NCc1cccnc1Oc1ccccc1 | -6.95 | -8.22 | 0.461 | 2.58 | 0.595 | -1.2 | 4.88 | -2.67 | 1.04 | 6.17 | -1.4 |
| CCN1CCN(S(=O)(=O)c2cc(C)c(Cl)cc2Cl)CC1 | -6.87 | -2.6 | 4.8 | 4.35 | -2.85 | 1.38 | -0.166 | 13.9 | -3.23 | -6.17 | 4.8 |
| Cc1ccc(C(C)N(C)Cc2nc3c(cnn3C)c(=O)[nH]2)cc1 (stereo not given) | 0.32 | 16.2 | -5.9 | 6.25 | 1.21 | 3.88 | 15.8 | 21.7 | 7.92 | 13.4 | -7.48 |
| Cn1cc(C[C@H]2[C@H](O)CCN2CC2CC2)cn1 | -2.02 | -2.7 | 6.23 | 1.34 | 1.27 | -32.8 | 11.2 | 1.21 | 5.41 | 5.13 | 0.853 |
| O=C(C1CCCCN1Cc1nc(-c2ccco2)no1)N1CCCC1 (stereo not given) | -8.23 | -2.7 | 7.91 | 4.5 | -5.11 | -1.66 | 2.33 | 6.46 | 0 | 3.66 | 5.11 |
